Screens: PubChem, National Center for Advancing Translational Sciences (NCATS)
PI5P4K alpha inh: qHTS for Inhibitors of phosphatidylinositol 5-phosphate 4-kinase (PI5P4K) | Phosphatidylinositol 5-phosphate 4-kinase type-2 alpha (Homo sapiens), P48426 | PI5P4Kalpha enzyme, ADP-Glo luminescence, 60 min; active compounds read low | max response, % | 1.2% of 330,000 active | AID 652105, 2013; active = max response of -50% or lower; inconclusive = between -30% and -50%; inactive = -30% or higher; note: value at the top dose of about 77 µM; % is set by controls: 0 for no effect and ±100 for the full control effect
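ADP-Glo luminescence end-point read after a 60 min room-temperature kinase reaction of PI5P4Kalpha plus substrate, initiated with ATP at 5 microM final. Buffer: 0.038 M HEPES pH 7.4, EGTA, 0.1% CHAPS, 5% DMSO.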
Pol eta inh-1: qHTS for Inhibitors of Polymerase Eta. DNA polymerase eta (Homo sapiens), Q9Y253. recombinant Pol eta, fluorescent DNA replication assay. Potency, µM (titrated, usually from 114 µM), for the others: at the highest dose activity change, negative = inhibition, most hits filed as inhibitors. 1.2% of 390,000 active. AID 588591, 2011; note: potency is the fitted concentration of half-maximal effect; % is set by controls: 0 for no effect and ±100 for the full control effect
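Pol eta at 10 nM preincubated with compounds 15 min at room temperature; reaction started with fluorescent substrate (50 nM final) and read kinetically at 0 and 10 min.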
Pol kappa inh: qHTS for Inhibitors of Polymerase Kappa; 0.53% of 400,000 active; Potency, µM (series often up to 107 µM), for the others: top-dose activity, negative = inhibition, hits mostly inhibitors; purified Pol kappa, fluorescent DNA synthesis assay, 10 min; AID 588579, 2011; DNA polymerase kappa (Homo sapiens), Q9UBT6; note: potency is the fitted concentration of half-maximal effect; % is set by controls: 0 for no effect and ±100 for the full control effect
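First, compounds were pin-transferred onto 10 nM Pol kappa. After 15 min at room temperature, substrate was added to 50 nM final. Fluorescence was then measured kinetically at 0 and 10 min.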
WRN inhibitor: qHTS for Inhibitors of WRN Helicase; WRN helicase unwinding, fluorescent forked duplex, kinetic; Potency, µM (highest dose often 114 µM), without a hit: at the top dose activity change, negative = inhibition, usual class: inhibitors; 0.46% of 360,000 active; AID 651768, 2012; note: potency is the fitted concentration of half-maximal effect; % is set by controls: 0 for no effect and ±100 for the full control effect; nearly all actives have a fitted effect of over 55% in size
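Primary qHTS, 1536-well format. 20 nM WRN + compound, 15 min RT; start with 100 nM forked fluorophore/quencher duplex, 2 mM ATP (final); kinetic read ex 525/em 598 nm.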
Pol iota inh: qHTS for Inhibitors of Polymerase Iota. DNA polymerase iota (Homo sapiens), Q9UNA4. Pol iota fluorescent replication assay, 10 min. Potency, µM (titrated, usually from 115 µM), without a hit: at the highest dose activity, negative = inhibition, most hits filed as inhibitors. 1% of 390,000 active. AID 588590, 2011; note: potency is the fitted concentration of half-maximal effect
Target sequence (Q9UNA4 whole entry, looked up): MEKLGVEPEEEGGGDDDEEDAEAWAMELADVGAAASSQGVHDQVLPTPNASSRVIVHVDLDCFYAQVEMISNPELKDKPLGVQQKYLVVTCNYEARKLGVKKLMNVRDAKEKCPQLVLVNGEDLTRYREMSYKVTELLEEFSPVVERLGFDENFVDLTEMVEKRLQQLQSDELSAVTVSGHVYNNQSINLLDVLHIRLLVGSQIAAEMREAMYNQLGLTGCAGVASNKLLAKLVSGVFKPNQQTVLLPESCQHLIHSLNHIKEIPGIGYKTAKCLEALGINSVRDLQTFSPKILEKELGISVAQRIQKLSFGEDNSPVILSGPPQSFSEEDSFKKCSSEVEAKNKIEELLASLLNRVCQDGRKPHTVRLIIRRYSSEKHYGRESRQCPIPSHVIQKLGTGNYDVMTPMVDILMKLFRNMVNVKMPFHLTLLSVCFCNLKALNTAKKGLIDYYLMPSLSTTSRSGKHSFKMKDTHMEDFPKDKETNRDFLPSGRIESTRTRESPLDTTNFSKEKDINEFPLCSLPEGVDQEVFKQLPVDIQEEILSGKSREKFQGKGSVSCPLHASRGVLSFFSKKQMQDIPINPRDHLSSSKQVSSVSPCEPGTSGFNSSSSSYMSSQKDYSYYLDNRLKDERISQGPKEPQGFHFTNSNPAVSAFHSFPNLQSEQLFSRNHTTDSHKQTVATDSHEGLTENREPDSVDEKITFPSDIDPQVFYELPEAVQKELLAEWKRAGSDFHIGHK
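Pol iota at 10 nM preincubated 15 min with compounds at room temperature; reaction started with fluorescent substrate, 50 nM final. Fluorescence read kinetically at 0 and 10 min; buffer-only wells as negative control.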
Pol beta inh-1: qHTS Assay for Inhibitors of DNA Polymerase Beta; P06746; Pol beta primer extension/strand displacement, fluorescence kinetic; Potency, µM (doses to about 114 µM), inactives show at the highest dose activity change, negative = inhibition, usual class: inhibitors; 1.3% of 340,000 active; AID 485314, 2010; note: potency is the fitted concentration of half-maximal effect; % is set by controls: 0 for no effect and ±100 for the full control effect
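10 nM enzyme + cpd, 15 min RT; start with substrate 50 nM final; read 0 min and after 10 min RT. Corrected, normalized data; 4-parameter Hill curve fit.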
Pol beta inh-2: Inhibitors of DNA Polymerase Beta: Hit validation | 87% of 250 active | AID 540280, 2011 | shares compounds with Pol beta inh-1 | Potency, µM, actives largely listed as inhibitors | Pol beta primer extension/strand displacement, fluorescence kinetic; calls by dose curve; note: potency is the fitted concentration of half-maximal effect
Klenow counter: Inhibitors of DNA Polymerase Beta: Hit Validation in Klenow Fragment Assay; AID 540300, 2011; 250 tested, under 10 active; activity change, negative = inhibition, % at 57.1 µM; shares compounds with Pol beta inh-1; Klenow exo- polymerase counter-screen, fluorescent DNA substrate
HIV RT inh: Inhibitors of DNA Polymerase Beta: Hit Validation in HIV-RT Assay | 250 tested, under 10 active | AID 540301, 2011 | HIV-1 RT polymerase activity, counter-screen | activity % (negative = inhibition, positive = activation), % at 57.1 µM | shares compounds with Pol beta inh-1
POLB inh gel: Inhibitors of DNA Polymerase Beta: Hit Validation in Radiolabeled Extension Assay | shares compounds with Pol beta inh-1 | radiolabeled primer extension gel assay, phosphorimager | inhibition, % at 10 µM | 91% of 110 active | AID 540325, 2011;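 active = inhibition at 10 µM of 30% or more; inconclusive = no clear call, values can overlap the other calls; inactive = inhibition at 10 µM under 30%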
POLI cherry-pick: qHTS for Inhibitors of Polymerase Iota: Confirmatory Assay for Cherry-picked Compounds; shares compounds with Pol kappa inh; Pol iota primer extension, TAMRA/BHQ fluorescence; Potency, µM, usual class: inhibitors; 77% of 1,500 active; note: potency is the fitted concentration of half-maximal effect
Pol eta inh-2: qHTS for Inhibitors of Polymerase Eta: Confirmatory Assay for Cherry-picked Compounds; shares compounds with Pol eta inh-1; Potency, µM, usual class: inhibitors; AID 720502, 2013; 64% of 2,600 active; Pol eta primer extension, TAMRA/BHQ fluorescence, 10 min; note: potency is the fitted concentration of half-maximal effect
ADP-Glo interf: qHTS for Inhibitors of PI5P4K: ADP-Glo counter assay; AID 743285, 2014; Potency, µM (top dose mostly 76.9 µM), for inactives: at the highest dose activity change, negative = inhibition, hits mostly inhibitors; ADP-Glo detection counter-screen, luciferase luminescence, no enzyme; shares compounds with PI5P4K alpha inh; 1,100 tested, under 10 active
* marks the source's active call; other numbers are inactive results; ? = inconclusive; / = not tested or not shown; [ ] = another dose, or the depositor's remark. An excerpt weighted towards active compounds, which were near 2.8% of everything screened. Unless noted, calls come from the whole dose curve; as a rule, active = well fitted curve in the direction sought with a large enough effect; inconclusive = small, poorly fitted or top-dose-only effect, or another doubt; inactive = no such curve, though single readings can be large; an effect the other way counts as inactive or inconclusive.

SMILES | PI5P4K alpha inh | Pol eta inh-1 | Pol kappa inh | WRN inhibitor | Pol iota inh | Pol beta inh-1 | Pol beta inh-2 | Klenow counter | HIV RT inh | POLI cherry-pick | Pol eta inh-2 | ADP-Glo interf | others
CCOC(=O)Cc1csc(NC(=O)Cc2cccs2)n1 | -58* | 18µM* | ? | -17%[57.1 µM] | ? | 14µM* | ? | -5 | 15 | / | / | 0%
CCNC(=O)COC(=O)c1cc(-c2ccco2)nc2ccccc12 | -78* | 20µM* | 35µM* | -21%[11.6 µM] | 8.9µM* | 13µM* | 25* | -20 | 5 | 34* | 38* | 3% | POLB inh gel=98*
CCCCNC(=O)C(NC(=O)c1cccnc1OC)C(=O)c1ccccc1 (stereo not drawn) | 0 | / | / | 1% | / | / | / | / | / | / | / | /
O=C(NNC(=O)c1ccccc1Br)c1ccc2nc[nH]c2c1 | ? | 22µM* | ? | -24% | ? | 22µM* | / | / | / | ? | 54* | /
Cc1ccc(SCC(=O)c2ccc(CC(=O)O)s2)cc1 | ? | 50µM* | ? | ? | ? | 11µM* | 32* | -6 | -15 | / | 76* | /
O=C(COC(=O)c1cccc(S(=O)(=O)N2CCN(c3ccccc3)CC2)c1)NCc1ccco1 | -54* | 8.9µM* | 79µM* | ? | ? | 20µM* | 13* | -33 | 10 | 75* | 43* | -3%
CCOC(=O)c1cccc(N2C(=O)Nc3ccccc3N2O)c1 | 3 | -1% | -1% | 3% | -1% | 1% | / | / | / | / | / | /
COc1cccc(-c2cn3c(n2)sc2cc(C(=O)NCc4cccs4)ccc23)c1 | / | -11% | -6% | / | 27% | -2% | / | / | / | / | / | /
CCCc1cc(=O)oc2cc(C)c(CN3CCCC3)c(O)c12 | -81* | 22µM* | 20µM* | 40µM* | 5µM* | 6.3µM* | 25* | -25 | 23 | / | 67* | -10% | POLB inh gel=5
